# Assay results published in PubChem BioAssay.
# “And” between values parts separate entries of the source, which are not always exact repeats. Equal values may be shown once. Results filed as inconclusive are left out. The source made the active and inactive calls.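 Rule for the calls, unless noted: active = normalized viability below 100% at a tested concentration; inactive = the rest.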
# Key:
# [1] = liver-stage malaria parasite load reduction – cell-based, known kinase inhibitor set, luminescence, hepatoma host viability (AID 624392; call rule not given here;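 note: infected cells incubated roughly two days before readout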); conditions: Plasmodium liver stage in hepatoma cells, luciferase luminescence, concentration not given here; liver cell % of control: measured here: host liver cell viability; parasite % of control: stronger effect = lower value
# [2] = JHH-DIPG-1 glioma cell viability, MIPE5.0 library, CellTiter-Glo luminescence, qHTS (AID 1347067; cut-off not given, nearly all actives have AC50 up to about 26 µM;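 note: cells exposed to compound for 48 hours before readout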); conditions: JHH-DIPG-1 glioma viability, CellTiter-Glo ATP luminescence
# [3] = growth inhibition of DIPG cells – cell-based, MIPE5.0 library, qHTS (AID 1347068; cut-off not given, nearly all actives have IC50 up to about 30 µM); conditions: SU-DIPG-XXV viability
# [4] = growth inhibition of DIPG cells – cell-based, MIPE4.0 library, CellTiter-Glo luminescence, qHTS (AID 1347066; cut-off not given, nearly all actives have AC50 up to about 30 µM;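 note: cells exposed to compound for 48 hours before readout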); conditions: SU-DIPG-VI viability, CellTiter-Glo ATP luminescence
# [5] = P. berghei load reduction in hepatocytes – cell-based, HepG2, luciferase luminescence, HepG2 viability, primary screen (AID 624349; in the data active = parasite load remaining mostly below about 12%, no sharp cut-off; inactive = mostly above about 10%;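 note: 100% = mean of DMSO negative control wells on the same plate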); conditions: P. berghei liver stage in HepG2, luciferase luminescence, concentration not given here; parasite load remaining: stronger effect = lower value; viability: measured here: HepG2 viability without parasites
# [6] = compounds altering HSF1 focus formation in cells – imaging, Selleck Cancer Library (AID 1347162; in the data active = plate-normalised HSF1 focus index below about 0.46); conditions: human cells, HSF1 nuclear foci imaging, at 10 µM; SSMD: measured here: HSF1 foci SSMD mean; cell count: measured here: cell number; plate-normalised HSF1 focus index: stronger effect = lower value
# [7] = viability loss in pontine glioma line – cell-based, SU-DIPG-XXV, MIPE5.0, CellTiter-Glo, qHTS, dose response (AID 1347065; cut-off not given, nearly all actives have AC50 up to about 26 µM;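 note: cells exposed to compound for 48 hours before ATP readout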); conditions: CellTiter-Glo ATP luminescence
# [8] = viability loss with induced miR-34 in A549 – imaging, A549 dox-inducible miR-34, nuclei and caspase counts, primary screen (AID 1347080;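 active = compounds whose cell count with miR-34 switched on is under 0.7 times the count with it off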); conditions: A549 miR-34 inducible, Hoechst nuclei count, 48 h
# [9] = MELAS cybrid and Rieske KO viability enhancers – cell-based, MELAS cybrids, Rieske KO mouse fibroblasts, CellTiter-Glo, primary screen (AID 1508586;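 active = mean z-score across replicates of 1.96 or higher in either the MELAS or the Rieske mutant cell line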;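 note: z relative to plate mean and SD of compound and empty wells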); conditions: low glucose
# [10] = drug combination growth inhibition, ovarian cancer – cell-based, oncology-focused library, rucaparib conditional, profiling panel (AID 1508598); conditions: patient-derived ovarian cancer cells, CellTiter-Glo viability, 144 h, stronger effect = lower value
# [11] = stronger effect = lower value, cell number ratio, induced over uninduced
# [12] = measured here: relative caspase fold change +Dox/-Dox
# [13] = measured here: total cells with miR-34 induction, stronger effect = lower value
# [14] = measured here: total cells without miR-34 induction
# [15] = MELAS cybrid survival, CellTiter-Glo 48 h, stronger effect = higher value
# [16] = Rieske KO mouse fibroblast survival, CellTiter-Glo 72 h
structure (smiles),measurement,setting,value
OCCC#Cc1nc(-c2ccc(F)cc2)c(-c2ccncc2)n1CCCc1ccccc1,liver cell % of control,[1],306% and 93.3% and 95.7%
same,parasite % of control,[1],3.85% (inactive) and 44.3% (inactive) and 36.9% (inactive)
same,AC50,[2],26.3 µM (active)
same,outcome,[3],inactive
NC(=O)c1nnn(Cc2cc(Cl)c(C(=O)c3ccc(Cl)cc3)c(Cl)c2)c1N,AC50,[4],18.7 µM (active)
Cn1cc(-c2ccc(-c3cncc(Cl)c3N3CCC4(CCNC4=O)CC3)cc2)cn1,outcome,[2],inactive
same,outcome,[3],inactive
CS(=O)(=O)c1ccc(-c2cnc(NCc3ccco3)n3cnnc23)cc1,AC50,[2],20.9 µM (active)
Cc1cccc(/C=N/Nc2cc(N3CCOCC3)nc(OCCc3ccccn3)n2)c1,outcome,[2],inactive
CCC(=O)N[C@H]1CC[C@H](C(=O)N(C)c2ccc(-c3nc4ccccc4o3)cc2)C1,outcome,[4],inactive
same,outcome,[2],inactive
C#CCC(Cc1cnc2nc(N)nc(N)c2n1)c1ccc(C(=O)N[C@@H](CCC(=O)O)C(=O)O)cc1 (some centres undefined),outcome,[2],inactive
COc1cc2nccc(Oc3ccc(NC(=O)c4cn(C(C)C)c(=O)n(-c5ccc(F)cc5)c4=O)cc3F)c2cc1OC,outcome,[2],inactive
same,outcome,[3],inactive
CC1CCN(c2cc(N3CCN(C)CC3)ccc2NC(=O)c2cc(C#N)c[nH]2)CC1,outcome,[4],inactive
same,outcome,[3],inactive
NC(=O)c1ccc2nc(-c3ccc(Oc4ccc(Cl)cc4)cc3)[nH]c2c1,parasite load remaining,[5],38.6% (inactive)
same,viability,[5],91.3%
same,outcome,[4],inactive
same,outcome,[3],inactive
same,SSMD,[6],0.89
same,cell count,[6],6720
same,plate-normalised HSF1 focus index,[6],1.06 (inactive)
Cc1csc(NC(=O)c2sc3nc4c(c(C(F)(F)F)c3c2N)CCC4)n1,outcome,[2],inactive
CC(C)C[C@H](NC(=O)[C@H](Cc1ccccc1)NC(=O)OCc1ccccc1)C(=O)C=O,outcome,[2],inactive
Cc1cccc(CC(=O)N2CCc3c2ccc(-c2cn(C)c4ncnc(N)c24)c3F)n1,AC50,[7],10.5 µM (active)
same,fold change,[8]; [11],1.38 (inactive)
same,fold change,[8]; [12],0.997
same,cell count,[8]; [13],7830
same,cell count,[8]; [14],5660
same,z-score,[9]; [15],-0.412 (inactive)
same,z-score,[9]; [16],-0.298
C[C@]12CCC3[C@@H](CC[C@H]4NC(=O)C=C[C@]34C)[C@@H]1CC[C@@H]2C(=O)Nc1cc(C(F)(F)F)ccc1C(F)(F)F (some centres undefined),outcome,[3],inactive
COC1CC(C(=O)c2ccc3c(N)ncc(-c4ccc(-c5cnn(C)c5)cc4)c3n2)C1 (centres undefined),outcome,[2],inactive
same,outcome,[3],inactive
CN1CCN(c2ccc(OC(F)(F)F)c(Nc3ncc4c(n3)-c3c(c(C(N)=O)nn3CCO)CC4)c2)CC1,AC50,[7],0.118 µM (active)
same,fold change,[8]; [11],0.983 (inactive)
same,fold change,[8]; [12],0.326
same,cell count,[8]; [13],1120
same,cell count,[8]; [14],1140
same,z-score,[9]; [15],1.84 (inactive)
same,z-score,[9]; [16],-0.694
same,viability,"[10]; at 0.000305 µM, OCI-C5x cells, with rucaparib 10 µM, 100% = cells with rucaparib alone",119% (inactive)
same,viability,"[10]; at 0.000305 µM, OCI-C5x cells, without rucaparib",114% (inactive)
same,viability,"[10]; at 0.000305 µM, OCI-P5x cells, with rucaparib 20 µM, 100% = cells with rucaparib alone",90% (active)
same,viability,"[10]; at 0.000305 µM, OCI-P5x cells, without rucaparib",84.5% (active)
same,viability,"[10]; at 0.00122 µM, OCI-C5x cells, with rucaparib 10 µM, 100% = cells with rucaparib alone",125% (inactive)
same,viability,"[10]; at 0.00122 µM, OCI-C5x cells, without rucaparib",112% (inactive)
same,viability,"[10]; at 0.00122 µM, OCI-P5x cells, with rucaparib 20 µM, 100% = cells with rucaparib alone",94.4% (active)
same,viability,"[10]; at 0.00122 µM, OCI-P5x cells, without rucaparib",86.5% (active)
same,viability,"[10]; at 0.00488 µM, OCI-C5x cells, with rucaparib 10 µM, 100% = cells with rucaparib alone",123% (inactive)
same,viability,"[10]; at 0.00488 µM, OCI-C5x cells, without rucaparib",105% (inactive)
same,viability,"[10]; at 0.00488 µM, OCI-P5x cells, with rucaparib 20 µM, 100% = cells with rucaparib alone",88.1% (active)
same,viability,"[10]; at 0.00488 µM, OCI-P5x cells, without rucaparib",58.9% (active)
same,viability,"[10]; at 0.0195 µM, OCI-C5x cells, with rucaparib 10 µM, 100% = cells with rucaparib alone",125% (inactive)
same,viability,"[10]; at 0.0195 µM, OCI-C5x cells, without rucaparib",60% (active)
same,viability,"[10]; at 0.0195 µM, OCI-P5x cells, with rucaparib 20 µM, 100% = cells with rucaparib alone",78.1% (active)
same,viability,"[10]; at 0.0195 µM, OCI-P5x cells, without rucaparib",20.2% (active)
same,viability,"[10]; at 0.0781 µM, OCI-C5x cells, with rucaparib 10 µM, 100% = cells with rucaparib alone",67.6% (active)
same,viability,"[10]; at 0.0781 µM, OCI-C5x cells, without rucaparib",40.8% (active)
same,viability,"[10]; at 0.0781 µM, OCI-P5x cells, with rucaparib 20 µM, 100% = cells with rucaparib alone",64.7% (active)
same,viability,"[10]; at 0.0781 µM, OCI-P5x cells, without rucaparib",14.3% (active)
same,viability,"[10]; at 0.313 µM, OCI-C5x cells, with rucaparib 10 µM, 100% = cells with rucaparib alone",49.1% (active)
same,viability,"[10]; at 0.313 µM, OCI-C5x cells, without rucaparib",27.6% (active)
same,viability,"[10]; at 0.313 µM, OCI-P5x cells, with rucaparib 20 µM, 100% = cells with rucaparib alone",70% (active)
same,viability,"[10]; at 0.313 µM, OCI-P5x cells, without rucaparib",13.1% (active)
same,viability,"[10]; at 1.25 µM, OCI-C5x cells, with rucaparib 10 µM, 100% = cells with rucaparib alone",37.5% (active)
same,viability,"[10]; at 1.25 µM, OCI-C5x cells, without rucaparib",28.9% (active)
same,viability,"[10]; at 1.25 µM, OCI-P5x cells, with rucaparib 20 µM, 100% = cells with rucaparib alone",73.8% (active)
same,viability,"[10]; at 1.25 µM, OCI-P5x cells, without rucaparib",13.7% (active)
same,viability,"[10]; at 5 µM, OCI-C5x cells, with rucaparib 10 µM, 100% = cells with rucaparib alone",40.7% (active)
same,viability,"[10]; at 5 µM, OCI-C5x cells, without rucaparib",26.6% (active)
same,viability,"[10]; at 5 µM, OCI-P5x cells, with rucaparib 20 µM, 100% = cells with rucaparib alone",74.1% (active)
same,viability,"[10]; at 5 µM, OCI-P5x cells, without rucaparib",14.5% (active)
